Our source for the growth inhibition values is PubChem BioAssay (NCI).

About 79,000 compounds went through this panel and 15% of them were active in at least one assay; those are over-represented in the sample as a whole. Unmarked numbers belong to inactive results. Calls of active or inactive are those of the source. Cut-off read from the data, not from the text of the source: active = growth inhibition above about 70%; inactive = the rest.

This experiment is described as follows: NCI Yeast Anticancer Drug Screen. Data for the bub3 strain (AID 167). Conditions: S. cerevisiae bub3 mutant strain, at 50.0 µM, active compounds read high. An outline of the steps:
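Screening used yeast with an engineered genetic alteration affecting cell cycle control. Compound-exposed cultures were compared with vehicle cultures, and reduced growth was taken as inhibition.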
For the compound `CCOC(=O)/C=C\n1c(=O)cc(C)c2ccccc21`, the growth inhibition was -2.75%. On to `C[n+]1cc(I)cc2ccccc21`, for which the growth inhibition was 4.05%.

In the case of `CC(=O)Oc1cc2oc([O-])c[n+]2c2ccccc12`, the growth inhibition is 12.6%. Under `N#CNc1ccccc1` stands 5.15%; under `COC(O)C(=O)c1c2c(cc3c1CCC3)CCC2` (configuration not stated), 21.1%; under `C=CCCCCCCCC(O)C1C[C@H](O)C(CCCCC)O1` (some centres not stated), -17.2%. Consider `CCOC(=O)C1C(c2ccc(N(C)C)cc2)c2cc3c(cc2OC1(C)N1CCCC1)OCO3` (configuration not stated), for which the growth inhibition was -3.15%.

For `Cc1c2ccccc2nc(CSCCO)[n+]1[O-]`, the growth inhibition was 5.5%. For `CNC(=O)/C=C/C1=CN2C(=O)c3ccc(C)c(O)c3NC(OC)C2C1` (configuration not stated), the growth inhibition was 92.3% (active). Take `COC(OC)C1(CCc2ccccc2)NC(=O)N(C)C1=O` (configuration not stated): the growth inhibition was 25.6%. Under `ClC(Cl)C1OCCCO1` stands 12.2%; under `OC(CN(C1CCCCC1)C1CCCCC1)c1ccnc2c(Cl)cc(Cl)cc12` (configuration not stated), -6.3%. Turning to `CC(=O)OC1CCC2(C)C(CCC3C2C(=O)C(Br)C2(C)C(C(C)=O)CCC32)C1` (configuration not stated), the growth inhibition is 13.3%.

In the case of `CCCCSc1ccc2n(C)c(-c3ccc(/C=N\NC(=O)c4ccc(C(=O)N/N=C\c5ccc(-c6c[n+]7cc(SCCCC)ccc7n6C)cc5)cc4)cc3)c[n+]2c1`, the growth inhibition was -7.1%.

As to `O=C(O)c1c[nH]c(=O)[nH]c1=O.[Cu+2]`, the growth inhibition was -40.8%. Under `COc1cccc2c1OC(=O)NC2O` (configuration not stated) stands -20.4%; under `COc1c(Cl)cc(Cl)c(C)c1C(C)C(=O)O` (configuration not stated), 25.5%.
